# An excerpt weighted towards active compounds, which were near 11% of everything screened.
# PI5P4Ka inh: qHTS for Inhibitors of phosphatidylinositol 5-phosphate 4-kinase (PI5P4K). 1.2% of 330,000 active. PI5P4Kalpha enzyme, ADP-Glo luminescence, 60 min; stronger effect = lower value. Phosphatidylinositol 5-phosphate 4-kinase type-2 alpha (Homo sapiens), P48426. max response, %. AID 652105, 2013; active = max response of -50% or lower; inconclusive = between -30% and -50%; inactive = -30% or higher; note: value at the top dose of about 77 µM; % is set by controls: 0 for no effect and ±100 for the full control effect
# Target sequence (P48426 whole entry, looked up): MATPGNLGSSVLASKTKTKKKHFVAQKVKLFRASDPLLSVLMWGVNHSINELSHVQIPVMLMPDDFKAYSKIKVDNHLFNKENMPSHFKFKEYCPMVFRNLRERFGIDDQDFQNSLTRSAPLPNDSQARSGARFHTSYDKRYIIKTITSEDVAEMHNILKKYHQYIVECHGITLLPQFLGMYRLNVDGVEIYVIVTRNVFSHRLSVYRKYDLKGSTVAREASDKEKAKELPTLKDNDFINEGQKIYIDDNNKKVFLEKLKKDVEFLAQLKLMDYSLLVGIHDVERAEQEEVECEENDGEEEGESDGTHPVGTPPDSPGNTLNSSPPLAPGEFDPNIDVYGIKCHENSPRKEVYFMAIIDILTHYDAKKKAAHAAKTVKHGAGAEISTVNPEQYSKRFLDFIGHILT
#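 Reactions run in 0.038 M HEPES pH 7.4, 0.28 mM EGTA, 0.1% CHAPS and 5% DMSO, with PI5P4Kalpha, substrate, compound and 5 microM ATP final, one hour at room temperature. Readout is ADP-Glo luminescence.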
# HP1b binding inh: HTS for Inhibitors of HP1-beta Chromodomain Interactions with Methylated Histone Tails | 0.56% of 390,000 active | AID 540317, 2011 | AlphaScreen HP1-beta / biotin-H3K9me3 peptide binding | Potency, µM (top dose mostly 114 µM), without a hit: top-dose activity change, negative = inhibition, most hits filed as inhibitors; note: potency is the fitted concentration of half-maximal effect; nearly all actives have a fitted effect of over 70% in size
#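 HP1-beta protein (50 nM final) preincubated 30 min at room temperature with biotinylated H3(1-18)K9me3 peptide (50 nM) in PBS pH 7.4, 0.01% Tween-20, then compound added for 30 min. AlphaScreen streptavidin donor/nickel chelate acceptor beads (10 ug/mL final), 30 min dark, luminescence read.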
# L3MBTL1 block: qHTS Assay for the Inhibitors of L3MBTL1 | Lethal(3)malignant brain tumor-like protein 1 (Homo sapiens), Q9Y468 | AlphaScreen L3MBTL1–H3K9me1 peptide binding | Potency, µM (doses to about 57.1 µM), without a hit: top-dose activity, negative = inhibition, hits mostly inhibitors | 0.66% of 230,000 active | AID 485360, 2010; note: potency is the fitted concentration of half-maximal effect; % is set by controls: 0 for no effect and ±100 for the full control effect; nearly all actives have a fitted effect of over 60% in size
#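 L3MBTL1 50 nM + b-AHA-H3(1-15)K9me1 75 nM, 30 min RT; compound added, 30 min RT; streptavidin donor/Ni-chelate acceptor beads 10 ug/mL each final, 30 min RT dark; AlphaScreen read.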
# G9a inh: qHTS Assay for Inhibitors of Histone Lysine Methyltransferase G9a; 8.8% of 350,000 active; Histone-lysine N-methyltransferase EHMT2 (Homo sapiens), Q96KQ7; Potency, µM (series often up to 102 µM), inactives show top-dose activity, negative = inhibition, actives largely listed as inhibitors; G9a H3K9 monomethylation, AlphaScreen, 2 h; note: potency is the fitted concentration of half-maximal effect; % is set by controls: 0 for no effect and ±100 for the full control effect; nearly all actives have a fitted effect of over 75% in size
#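 Signal arises when biotinylated H3K9 peptide, once monomethylated, bridges streptavidin donor and antibody-captured acceptor beads. Enzyme at 20 nM was preincubated 15 min with test compounds; peptide 500 nM and SAM 20 uM then reacted for 2 h.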
# BAZ2B inh: qHTS Assay for Inhibitors of BAZ2B. Bromodomain adjacent to zinc finger domain protein 2B (Homo sapiens), Q9UIF8. AlphaScreen BAZ2B-H3K14Ac peptide displacement. Potency, µM (series often up to 114 µM), without a hit: at the top dose activity change, negative = inhibition, actives largely listed as inhibitors. 4.4% of 360,000 active. AID 504333, 2011; note: potency is the fitted concentration of half-maximal effect; % is set by controls: 0 for no effect and ±100 for the full control effect; nearly all actives have a fitted effect of over 60% in size
#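 AlphaScreen luminescence quantifies BAZ2B engagement of H3K14Ac peptide; the protein and biotinylated peptide are both at 50 nM final, buffer PBS pH 7.4 with 0.01% Tween-20, all steps at room temperature.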
# JMJD2A Tudor: qHTS Assay for Inhibitors of JMJD2A-Tudor Domain. Lysine-specific demethylase 4A (Homo sapiens), O75164. AlphaScreen JMJD2A-Tudor / H3K4me3 peptide binding. Potency, µM (titrated, usually from 114 µM), inactives show top-dose activity change, negative = inhibition, usual class: inhibitors. 4.4% of 390,000 active. AID 504339, 2011; note: potency is the fitted concentration of half-maximal effect; % is set by controls: 0 for no effect and ±100 for the full control effect; nearly all actives have a fitted effect of over 50% in size
# * marks the source's active call; other numbers are inactive results; ? = inconclusive; . = no result given; [ ] = another dose, or the depositor's remark. Unless noted, calls come from the whole dose curve; as a rule, active = well fitted inhibition curve with a large enough effect; inconclusive = small, poorly fitted or top-dose-only effect; inactive = no such curve, though single readings can be large or run the other way.
SMILES,PI5P4Ka inh,HP1b binding inh,L3MBTL1 block,G9a inh,BAZ2B inh,JMJD2A Tudor
Cc1cc(SCNC(=O)c2ccccc2)nc(C(C)C)n1,-9,30%,.,32µM*,-7%,9%
Cc1ccc(-n2c(-c3ccccc3)n[nH]c2=S)cc1,9,-23%,3%,0.89µM*,?,2.2µM*
O=C(NCc1ccc2[nH]c3c(c2c1)CCCC3)c1ccc(S(=O)(=O)N2CCCC2)cc1,-4,7%,-6%,45µM*,-37%,-27%
CCCCN(CCCC)S(=O)(=O)c1ccc(C(=O)Nc2nnc(CSC)o2)cc1,1,47%,13%,9%,2%,-17%
CC1=NN(c2ccc(Cl)cc2)C(=O)C1C(c1cccc(O)c1)c1c(C)[nH]n(-c2ccc(Cl)cc2)c1=O (configuration not stated),-4,?,-21%,?,45µM*,56µM*
CCOC(=O)CCNC(=O)N1CCN(S(=O)(=O)c2ccc3c(ccn3C)c2)CC1,.,27%[57 µM],.,9%[59 µM],1%,-3%
COc1ccc(CCNCc2c(OC)ccc3ccccc23)cc1OC,2,29%,.,-42%,0%,-9%
COc1ccc(CC(=O)OCc2csc(CC(=O)Nc3ccc(C)cc3)n2)cc1,1,25%,-10%,.,.,-10%
CCn1ccc2cc(S(=O)(=O)N3CCC(C(=O)NCc4ccc(OC)cc4)CC3)ccc21,.,12%[57 µM],.,2%[59 µM],-6%,-19%
Cc1ccc(CSC2=NS(=O)(=O)c3ccccc32)cc1,.,26%[57 µM],.,.,.,-26%[57.1 µM]
COc1ccc(CC(=O)Nc2sc3c(c2C(N)=O)CCCC3)cc1,-25,44%,.,7%,-3%,-25%
CCc1c(C(=O)NCCc2ccc(N3CCCCC3)cc2)[nH]c2ccc(Cl)cc12,.,.,.,28µM*,.,.
COc1ccc(CN(Cc2ccco2)c2cnc(S(C)(=O)=O)nc2C(=O)Nc2ccc(C)c(C)c2)cc1,.,18%,.,?,?,-31%
Cc1ccc(C)c(NC(=S)N/N=C/C(C)c2ccccc2)c1 (configuration not stated),3,28%,3%[11.4 µM],35µM*,?,-11%
CCN(CC)CCn1c2c(c(SCC(=O)Nc3ccc(C(C)C)cc3)nc1=O)CCCC2,0,16%,-7%,-24%,-3%,-3%
Oc1ccc(/C=N/Nc2ccnc3cc(Cl)ccc23)c(O)c1O,-74*,-37%[57 µM],.,22µM*,45µM*,?
CCCCN(C(=O)CSc1nnc(Nc2ccc(C)c(C)c2)s1)c1c(N)n(Cc2ccccc2)c(=O)[nH]c1=O,-69*,1%,.,?,-13%,-21%
COc1cccc(-c2nc(CCl)cs2)c1,2,112%,17%,?,0%,19%
Cc1cccc(NC(=S)N2CCn3cccc3C2c2cccnc2)c1 (configuration not stated),1,-10%,-8%,50µM*,?,-30%
CCc1ccc(CN2CCc3nc(Nc4ccccc4)ncc3C2)cc1,.,13%,.,5%[12.7 µM],-34%,-24%
CCc1ccc(C(C)NC(=O)c2ncn[nH]2)cc1 (configuration not stated),6,57%,?,-8%[59 µM],50µM*,-19%[57.1 µM]
CCCCCC#CCC#CCC#CCC#CCCCC(=O)O,.,.,?,10µM*,4µM*,.
COc1cc(OC)cc(C(=O)Nc2ccc(Nc3ccccc3)cc2)c1,-8,-26%,-23%,35µM*,25µM*,?
CC1=NOC(=O)/C1=C/c1ccc(-c2ccc(Cl)cc2)o1,.,.,.,4.5µM*,?,.
CCCC(CCC)C(=O)Nc1cc(-c2cn3cccnc3n2)ccc1OC,.,17%[57 µM],.,5%[59 µM],6%,0%

# Screening data from PubChem.
